Consider two compounds from ChEMBL document CHEMBL1961873, “Compounds: GSK PKIS; Assays: Nanosyn kinase panel” (2012).

Test [1] concerns the target Protein kinase C gamma type (Homo sapiens) (UniProt P05129). Conditions: at 1 µM.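 Further: each value is an averaged percent inhibition of the enzyme.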
In test [2] the target is T1, Protein kinase C iota type (Homo sapiens) (UniProt P41743).
T1 sequence (whole entry): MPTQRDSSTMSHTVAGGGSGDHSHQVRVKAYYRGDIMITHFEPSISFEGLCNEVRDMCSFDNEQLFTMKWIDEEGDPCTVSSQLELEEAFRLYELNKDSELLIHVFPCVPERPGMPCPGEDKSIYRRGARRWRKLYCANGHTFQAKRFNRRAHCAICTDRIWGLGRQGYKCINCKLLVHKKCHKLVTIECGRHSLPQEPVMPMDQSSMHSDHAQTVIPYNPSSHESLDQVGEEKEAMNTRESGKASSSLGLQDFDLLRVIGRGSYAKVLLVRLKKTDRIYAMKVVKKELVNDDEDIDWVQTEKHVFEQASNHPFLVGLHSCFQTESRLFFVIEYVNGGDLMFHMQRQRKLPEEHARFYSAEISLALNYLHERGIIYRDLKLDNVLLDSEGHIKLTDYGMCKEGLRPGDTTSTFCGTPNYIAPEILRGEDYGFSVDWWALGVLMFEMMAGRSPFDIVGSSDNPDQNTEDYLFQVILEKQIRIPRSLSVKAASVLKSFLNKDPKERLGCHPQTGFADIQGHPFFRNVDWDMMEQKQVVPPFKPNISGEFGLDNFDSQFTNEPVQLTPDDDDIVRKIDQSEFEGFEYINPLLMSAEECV
Conditions: at 0.1 µM.

Test [3] addresses T1, Protein kinase C iota type (Homo sapiens). Conditions: at 1 µM.
Test [4] concerns the target Protein kinase C theta type (Homo sapiens) (UniProt Q04759). Conditions: at 0.1 µM.
For test [5] the target is unchanged. Conditions: at 1 µM.
Test [6] concerns the target Protein kinase C beta type (Homo sapiens) (UniProt P05771). Conditions: at 0.1 µM.
For test [7] the target is unchanged. Conditions: at 1 µM.
The target of test [8] is T2, Serine/threonine-protein kinase D1 (Homo sapiens) (UniProt Q15139).
T2 sequence (whole entry): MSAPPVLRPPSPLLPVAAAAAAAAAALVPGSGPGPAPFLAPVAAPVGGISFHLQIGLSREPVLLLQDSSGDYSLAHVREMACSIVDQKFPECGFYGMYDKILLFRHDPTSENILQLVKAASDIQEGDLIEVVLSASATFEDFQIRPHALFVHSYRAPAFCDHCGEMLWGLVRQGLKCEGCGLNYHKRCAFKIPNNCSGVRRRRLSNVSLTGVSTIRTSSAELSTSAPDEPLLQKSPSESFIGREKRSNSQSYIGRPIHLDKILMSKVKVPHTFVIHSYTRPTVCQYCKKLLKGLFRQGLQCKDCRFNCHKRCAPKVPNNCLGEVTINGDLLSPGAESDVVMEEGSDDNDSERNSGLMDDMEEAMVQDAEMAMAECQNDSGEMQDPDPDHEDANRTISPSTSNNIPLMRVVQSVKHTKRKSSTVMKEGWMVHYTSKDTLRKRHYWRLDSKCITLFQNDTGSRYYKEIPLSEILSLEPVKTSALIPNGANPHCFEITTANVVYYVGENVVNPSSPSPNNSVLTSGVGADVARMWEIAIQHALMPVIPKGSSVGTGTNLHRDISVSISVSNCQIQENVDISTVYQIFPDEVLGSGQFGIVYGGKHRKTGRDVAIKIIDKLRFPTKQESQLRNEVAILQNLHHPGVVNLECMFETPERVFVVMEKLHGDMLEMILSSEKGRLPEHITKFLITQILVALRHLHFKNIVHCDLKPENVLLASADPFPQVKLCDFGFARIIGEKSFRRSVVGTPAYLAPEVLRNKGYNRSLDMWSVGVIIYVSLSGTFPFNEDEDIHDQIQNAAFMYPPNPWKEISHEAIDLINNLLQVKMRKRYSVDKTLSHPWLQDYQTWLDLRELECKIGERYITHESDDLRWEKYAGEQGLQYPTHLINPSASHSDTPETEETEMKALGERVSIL
Conditions: at 0.1 µM.

Test [9] addresses T2, Serine/threonine-protein kinase D1 (Homo sapiens). Conditions: at 1 µM.
The target in test [10] is T3, Serine/threonine-protein kinase D2 (Homo sapiens) (UniProt Q9BZL6).
T3 sequence (whole entry): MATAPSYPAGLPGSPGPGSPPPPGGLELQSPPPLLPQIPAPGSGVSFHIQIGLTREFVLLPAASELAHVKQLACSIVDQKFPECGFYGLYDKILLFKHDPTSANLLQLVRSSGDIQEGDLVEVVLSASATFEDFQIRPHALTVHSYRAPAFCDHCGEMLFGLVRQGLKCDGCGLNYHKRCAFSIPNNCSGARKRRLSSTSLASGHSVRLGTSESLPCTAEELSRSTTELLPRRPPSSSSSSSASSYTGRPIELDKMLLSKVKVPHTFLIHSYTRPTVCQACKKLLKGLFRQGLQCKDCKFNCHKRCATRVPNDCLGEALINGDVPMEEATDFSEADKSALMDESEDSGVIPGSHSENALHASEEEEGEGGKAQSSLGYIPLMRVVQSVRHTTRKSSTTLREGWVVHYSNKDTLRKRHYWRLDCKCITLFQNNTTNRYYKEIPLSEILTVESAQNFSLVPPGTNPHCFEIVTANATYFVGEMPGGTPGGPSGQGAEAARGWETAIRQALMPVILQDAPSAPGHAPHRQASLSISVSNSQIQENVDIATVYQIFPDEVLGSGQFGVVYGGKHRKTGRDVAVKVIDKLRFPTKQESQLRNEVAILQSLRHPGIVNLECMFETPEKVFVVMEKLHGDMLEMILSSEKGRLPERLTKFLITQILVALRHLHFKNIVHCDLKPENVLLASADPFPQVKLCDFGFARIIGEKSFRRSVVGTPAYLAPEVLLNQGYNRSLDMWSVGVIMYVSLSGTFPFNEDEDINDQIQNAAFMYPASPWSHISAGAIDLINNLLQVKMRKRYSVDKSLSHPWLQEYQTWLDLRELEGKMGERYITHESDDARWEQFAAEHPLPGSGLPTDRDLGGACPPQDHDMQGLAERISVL
To be noted: at 0.1 µM.

The target of test [11] is T3, Serine/threonine-protein kinase D2 (Homo sapiens). Conditions: at 1 µM.
The target in test [12] is T4, Serine/threonine-protein kinase D3 (Homo sapiens) (UniProt O94806).
T4 sequence (whole entry): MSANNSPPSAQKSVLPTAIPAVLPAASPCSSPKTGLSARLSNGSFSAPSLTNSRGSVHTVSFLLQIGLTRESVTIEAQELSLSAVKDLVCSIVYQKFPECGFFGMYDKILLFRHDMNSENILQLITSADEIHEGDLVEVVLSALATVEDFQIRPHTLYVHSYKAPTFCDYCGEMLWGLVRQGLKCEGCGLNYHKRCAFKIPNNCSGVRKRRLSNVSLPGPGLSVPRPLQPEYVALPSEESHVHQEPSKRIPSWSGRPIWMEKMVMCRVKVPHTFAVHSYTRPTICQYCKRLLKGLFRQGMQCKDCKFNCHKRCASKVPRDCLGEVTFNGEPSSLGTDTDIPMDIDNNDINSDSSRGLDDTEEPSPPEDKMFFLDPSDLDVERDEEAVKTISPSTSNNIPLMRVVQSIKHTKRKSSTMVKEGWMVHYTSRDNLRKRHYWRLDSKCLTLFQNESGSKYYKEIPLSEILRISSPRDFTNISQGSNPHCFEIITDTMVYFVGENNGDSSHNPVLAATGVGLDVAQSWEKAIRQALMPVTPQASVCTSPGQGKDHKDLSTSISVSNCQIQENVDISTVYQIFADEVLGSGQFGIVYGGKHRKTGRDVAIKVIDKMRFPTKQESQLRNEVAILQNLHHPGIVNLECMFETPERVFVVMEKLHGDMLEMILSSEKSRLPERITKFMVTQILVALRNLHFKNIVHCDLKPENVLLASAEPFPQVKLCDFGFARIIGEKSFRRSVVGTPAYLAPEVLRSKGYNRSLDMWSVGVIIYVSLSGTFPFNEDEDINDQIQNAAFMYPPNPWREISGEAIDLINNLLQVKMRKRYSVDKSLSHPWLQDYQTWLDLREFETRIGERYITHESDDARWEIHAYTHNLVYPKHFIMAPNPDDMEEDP
To be noted: at 0.1 µM.

Test [13] has as its target T4, Serine/threonine-protein kinase D3 (Homo sapiens). Conditions: at 1 µM.
Test [14] deals with T5, cGMP-dependent protein kinase 1 (Homo sapiens) (UniProt Q13976).
T5 sequence (whole entry): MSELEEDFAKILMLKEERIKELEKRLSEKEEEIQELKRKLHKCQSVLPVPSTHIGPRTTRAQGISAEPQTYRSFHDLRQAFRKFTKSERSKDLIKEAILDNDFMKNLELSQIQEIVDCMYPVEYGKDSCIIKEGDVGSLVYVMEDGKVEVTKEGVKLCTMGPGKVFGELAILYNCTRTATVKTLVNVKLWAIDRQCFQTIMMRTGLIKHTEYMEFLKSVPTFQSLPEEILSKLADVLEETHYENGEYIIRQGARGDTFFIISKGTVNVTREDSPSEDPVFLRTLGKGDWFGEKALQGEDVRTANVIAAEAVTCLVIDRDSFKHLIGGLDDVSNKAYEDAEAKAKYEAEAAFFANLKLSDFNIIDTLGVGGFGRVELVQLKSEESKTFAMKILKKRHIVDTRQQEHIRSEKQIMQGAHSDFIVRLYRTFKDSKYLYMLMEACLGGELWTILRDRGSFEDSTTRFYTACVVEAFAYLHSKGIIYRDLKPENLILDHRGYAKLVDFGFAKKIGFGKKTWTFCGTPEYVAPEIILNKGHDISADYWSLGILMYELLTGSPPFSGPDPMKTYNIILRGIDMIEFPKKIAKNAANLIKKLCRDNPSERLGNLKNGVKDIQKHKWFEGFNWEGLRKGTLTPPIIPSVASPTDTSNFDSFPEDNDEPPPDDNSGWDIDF
Conditions: at 0.1 µM.

The target of test [15] is T5, cGMP-dependent protein kinase 1 (Homo sapiens). To be noted: at 1 µM.
The target in test [16] is T6, cGMP-dependent protein kinase 2 (Homo sapiens) (UniProt Q13237).
T6 sequence (whole entry): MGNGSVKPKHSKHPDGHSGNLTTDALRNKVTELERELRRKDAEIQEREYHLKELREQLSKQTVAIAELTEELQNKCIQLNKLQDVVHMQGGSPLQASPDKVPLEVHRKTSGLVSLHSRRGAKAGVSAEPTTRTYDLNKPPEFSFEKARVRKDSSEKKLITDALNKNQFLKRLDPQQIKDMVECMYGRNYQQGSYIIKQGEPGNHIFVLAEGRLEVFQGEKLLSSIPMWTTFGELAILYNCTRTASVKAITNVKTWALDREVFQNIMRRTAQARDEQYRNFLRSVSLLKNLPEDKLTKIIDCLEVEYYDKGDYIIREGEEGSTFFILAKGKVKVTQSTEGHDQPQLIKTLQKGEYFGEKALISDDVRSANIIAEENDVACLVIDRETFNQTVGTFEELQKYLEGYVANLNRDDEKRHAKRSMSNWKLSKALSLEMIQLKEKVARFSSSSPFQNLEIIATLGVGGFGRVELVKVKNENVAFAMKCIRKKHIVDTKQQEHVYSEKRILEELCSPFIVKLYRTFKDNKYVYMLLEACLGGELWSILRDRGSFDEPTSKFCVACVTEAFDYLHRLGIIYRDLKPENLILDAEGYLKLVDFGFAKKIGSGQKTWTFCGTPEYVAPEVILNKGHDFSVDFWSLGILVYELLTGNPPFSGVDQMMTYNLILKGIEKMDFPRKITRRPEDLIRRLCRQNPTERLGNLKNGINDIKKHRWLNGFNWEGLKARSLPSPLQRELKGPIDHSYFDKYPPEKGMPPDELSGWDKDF
Conditions: at 0.1 µM.

The target in test [17] is T6, cGMP-dependent protein kinase 2 (Homo sapiens). Conditions: at 1 µM.
Test [18] addresses T7, cAMP-dependent protein kinase catalytic subunit PRKX (Homo sapiens) (UniProt P51817).
T7 sequence (whole entry): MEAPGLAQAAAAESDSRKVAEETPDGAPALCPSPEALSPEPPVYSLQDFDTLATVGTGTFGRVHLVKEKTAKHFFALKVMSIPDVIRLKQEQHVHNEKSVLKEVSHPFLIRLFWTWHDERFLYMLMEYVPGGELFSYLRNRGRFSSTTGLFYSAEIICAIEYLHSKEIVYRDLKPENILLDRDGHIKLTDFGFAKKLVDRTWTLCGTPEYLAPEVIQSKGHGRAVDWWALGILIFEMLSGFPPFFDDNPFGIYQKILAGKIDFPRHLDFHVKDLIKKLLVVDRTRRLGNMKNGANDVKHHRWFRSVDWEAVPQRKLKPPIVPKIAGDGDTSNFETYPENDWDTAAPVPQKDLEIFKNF
Conditions: at 0.1 µM.

The target in test [19] is T7, cAMP-dependent protein kinase catalytic subunit PRKX (Homo sapiens). To be noted: at 1 µM.
Test [20] has as its target Rho-associated protein kinase 1 (Homo sapiens) (UniProt Q13464). Conditions: at 0.1 µM.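 Further: values are mean percent inhibition of ROCK1.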

In general, inhibition refers to the relative decrease from the control value, in per cent.

Chain of Protein kinase C theta type (Homo sapiens) (Q04759 whole entry, looked up): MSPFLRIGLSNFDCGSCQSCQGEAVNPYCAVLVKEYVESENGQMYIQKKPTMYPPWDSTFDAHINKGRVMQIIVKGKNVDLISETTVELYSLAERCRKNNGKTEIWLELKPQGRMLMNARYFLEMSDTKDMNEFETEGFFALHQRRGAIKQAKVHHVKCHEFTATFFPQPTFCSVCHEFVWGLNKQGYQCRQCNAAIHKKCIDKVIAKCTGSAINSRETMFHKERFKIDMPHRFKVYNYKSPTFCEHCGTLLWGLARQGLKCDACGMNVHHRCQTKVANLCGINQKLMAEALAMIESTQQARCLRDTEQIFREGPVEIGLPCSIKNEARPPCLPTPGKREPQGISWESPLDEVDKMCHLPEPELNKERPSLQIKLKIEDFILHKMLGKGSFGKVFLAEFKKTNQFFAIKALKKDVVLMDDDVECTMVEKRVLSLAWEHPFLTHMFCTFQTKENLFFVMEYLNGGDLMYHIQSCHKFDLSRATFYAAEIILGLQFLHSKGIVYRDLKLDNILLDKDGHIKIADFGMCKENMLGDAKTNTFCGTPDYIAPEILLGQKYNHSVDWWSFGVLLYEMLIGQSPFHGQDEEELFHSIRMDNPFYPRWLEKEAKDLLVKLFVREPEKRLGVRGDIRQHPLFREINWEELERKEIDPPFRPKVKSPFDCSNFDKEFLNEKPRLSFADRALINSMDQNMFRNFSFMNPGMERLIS
Chain of Protein kinase C beta type (Homo sapiens) (P05771 2-671 limits assumed): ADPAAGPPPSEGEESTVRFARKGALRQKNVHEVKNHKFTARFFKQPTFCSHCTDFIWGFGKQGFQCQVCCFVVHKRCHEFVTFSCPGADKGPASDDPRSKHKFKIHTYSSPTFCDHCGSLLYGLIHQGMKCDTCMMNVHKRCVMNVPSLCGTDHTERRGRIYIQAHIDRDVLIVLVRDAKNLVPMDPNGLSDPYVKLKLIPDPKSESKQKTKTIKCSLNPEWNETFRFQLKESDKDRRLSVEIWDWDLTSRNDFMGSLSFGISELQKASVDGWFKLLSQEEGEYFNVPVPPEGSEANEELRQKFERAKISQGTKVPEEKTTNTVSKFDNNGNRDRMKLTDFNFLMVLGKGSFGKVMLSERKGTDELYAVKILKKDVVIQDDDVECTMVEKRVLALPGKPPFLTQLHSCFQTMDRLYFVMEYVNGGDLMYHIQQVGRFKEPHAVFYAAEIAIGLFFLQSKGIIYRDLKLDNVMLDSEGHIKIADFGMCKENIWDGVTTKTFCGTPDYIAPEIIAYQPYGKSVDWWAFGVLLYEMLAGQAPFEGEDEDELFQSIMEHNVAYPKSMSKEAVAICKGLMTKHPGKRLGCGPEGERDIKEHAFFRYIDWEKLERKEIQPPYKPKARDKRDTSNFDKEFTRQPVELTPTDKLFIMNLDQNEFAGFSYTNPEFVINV
Chain of Rho-associated protein kinase 1 (Homo sapiens) (Q13464 2-1354 limits assumed): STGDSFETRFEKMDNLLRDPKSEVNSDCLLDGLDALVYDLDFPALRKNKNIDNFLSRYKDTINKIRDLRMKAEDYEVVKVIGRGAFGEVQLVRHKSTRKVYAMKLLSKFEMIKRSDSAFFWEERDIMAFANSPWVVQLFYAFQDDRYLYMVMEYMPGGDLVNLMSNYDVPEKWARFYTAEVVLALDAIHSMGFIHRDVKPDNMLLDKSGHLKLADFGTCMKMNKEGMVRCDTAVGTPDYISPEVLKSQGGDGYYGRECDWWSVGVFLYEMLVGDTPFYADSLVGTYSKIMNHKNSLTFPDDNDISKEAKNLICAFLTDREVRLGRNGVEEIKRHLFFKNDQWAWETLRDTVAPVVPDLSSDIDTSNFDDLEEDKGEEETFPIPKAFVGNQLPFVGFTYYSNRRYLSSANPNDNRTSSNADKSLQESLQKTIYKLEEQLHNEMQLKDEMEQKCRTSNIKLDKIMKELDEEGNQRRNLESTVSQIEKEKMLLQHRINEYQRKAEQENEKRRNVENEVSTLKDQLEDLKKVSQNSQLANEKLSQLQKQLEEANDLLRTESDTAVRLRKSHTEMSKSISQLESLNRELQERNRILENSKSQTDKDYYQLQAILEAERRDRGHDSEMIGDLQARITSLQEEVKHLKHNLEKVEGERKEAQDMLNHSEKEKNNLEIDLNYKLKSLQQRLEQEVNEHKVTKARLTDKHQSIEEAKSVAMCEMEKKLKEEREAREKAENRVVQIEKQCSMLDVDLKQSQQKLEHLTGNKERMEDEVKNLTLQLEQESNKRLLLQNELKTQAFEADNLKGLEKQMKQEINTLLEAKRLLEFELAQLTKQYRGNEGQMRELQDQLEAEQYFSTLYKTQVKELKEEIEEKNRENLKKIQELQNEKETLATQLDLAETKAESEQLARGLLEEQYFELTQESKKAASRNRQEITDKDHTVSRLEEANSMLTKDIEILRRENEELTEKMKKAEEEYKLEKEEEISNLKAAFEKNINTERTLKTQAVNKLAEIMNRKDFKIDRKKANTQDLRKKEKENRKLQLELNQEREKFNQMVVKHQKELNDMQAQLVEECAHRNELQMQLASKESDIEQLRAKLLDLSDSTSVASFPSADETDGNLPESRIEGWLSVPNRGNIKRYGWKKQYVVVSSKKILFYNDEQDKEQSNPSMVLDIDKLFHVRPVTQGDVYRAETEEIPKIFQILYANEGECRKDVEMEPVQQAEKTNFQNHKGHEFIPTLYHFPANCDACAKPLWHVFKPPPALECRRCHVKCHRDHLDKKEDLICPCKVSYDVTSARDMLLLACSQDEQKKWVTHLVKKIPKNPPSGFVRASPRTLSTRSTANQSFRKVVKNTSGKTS

`CCn1c(-c2nonc2N)nc2c(C#CC(C)(C)O)ncc(OC[C@@H]3CCCN3)c21`: the inhibition turned out to be 44.6% in test [1]; 0.62% in test [2]; 11.4% in test [3]; 30% in test [4]; 72.3% in test [5]; 7.63% in test [6]. Also, the inhibition in test [7] worked out at 37.1%; in [8] it was 2.68%; in [9], 19.2%; in test [10], 4.02%; in [11], 12.6%; in test [12] it was 2.38%. Further, the inhibition in [13] came out at 15.9%; in [14], 49.9%; in [15], 76.4%; in [16], 65.7%; in test [17], 76.5%; in test [18], 77%. The results for the inhibition in test [19] and in test [20] were 85.4% and 1.1%, respectively.

Consider `Nc1nonc1-c1nc2cnccc2n1C1CCCCC1`, for which the inhibition in test [1] is 49%; in test [2], -0.01%; in test [3], 4.76%; in [4], 10.3%; in [5], 55.2%; in test [6] it was 6.66%. The inhibition in [7] was 33.7%; in [8] it was -0.73%; in [9], 2.75%; in [10], -1.07%; in [11] it was 4.59%; in test [12], -1.73%. Also, the inhibition in test [13] was 2.27%; in test [14], 14.4%; in test [15], 61.2%; in [16], 41.1%; in test [17], 80.9%; in [18] it was 3.71%. Besides, the results for the inhibition in test [19] and in test [20] were 21.7% and 31%, respectively.
